A549 viability = A549 cytotoxicity, counter-screen for Nrf2 inhibitors. A549 ARE-Fluc cells, CellTiter-Fluor viability, 18-24 h. Potency, µM (series often up to 46 µM), for the others: at the top dose activity change, negative = cytotoxicity, most hits filed as inhibitors. hit rate 0.16% among 390,000. AID 504648; also: % is scaled to controls: 0 for no effect and ±100 for the full control effect
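A549 ARE-Fluc cells in 5% FBS OPTI-MEM, 5000 cells/well, rested 2 h then exposed to compounds in concentration-response for 18-24 h at 37 °C. Viability by CellTiter-Fluor fluorescence (Ex 405/Em 525) after 30 min; luciferase luminescence (BugLite, 15 min, RT) read afterwards.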
Nrf2 activator = Nrf2 pathway activation | AREc32 ARE-luciferase reporter (MCF7-derived line), luminescence, 24 h | Potency, µM (highest dose often 46.1 µM), inactives show top-dose activation, usual class: activators | hit rate 0.31% among 410,000 | AID 624171; also: % of control where 0% means no effect; nearly all actives have a fitted effect of over 65% in size
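AREc32_Fluc, 1000 cells/well, OPTI-MEM + 5% FBS, o/n 37 deg C 5% CO2; 23 nL cpd by pin tool, 24 hr; Steady-Glo 30 min RT, luminescence.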
S2 tox = cell viability loss in ATXN counter-screen; S2 cells (HEK-293 line with an ATXN2-luciferase reporter) viability, CellTiter-Fluor protease fluorescence, 24 h; Potency, µM (titrated, usually from 56.7 µM), actives largely listed as cytotoxic; hit rate 0.49% among 400,000; AID 651635; also: nearly all actives have a fitted effect of over 40% in size
ATXN2 expr inh = reduces ATXN2 reporter expression in HEK-293 cells; HEK-293 ATXN2-luciferase reporter, luminescence, 24 h; Potency, µM (top dose mostly 57 µM), for inactives: at the top dose activity change, negative = inhibition, most hits filed as inhibitors; hit rate 0.72% among 360,000; AID 1745845; also: % is scaled to controls: 0 for no effect and ±100 for the full control effect; nearly all actives have a fitted effect of over 55% in size
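ATXN2-luciferase reporter cells (luciferase flanked by upstream and downstream ATXN2 gene portions) were treated 24 h at 37 °C with compounds at up to 57 uM. SteadyGlo luminescence gave expression; GF-AFC fluorescence gave viability.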
Nrf2 inh = blocks Nrf2 signaling; Potency, µM (highest dose often 46 µM), for inactives: at the highest dose activity change, negative = inhibition, actives largely listed as inhibitors; A549 ARE-Fluc reporter, luciferase luminescence, 18-24 h; hit rate 2.1% among 360,000; also: % is scaled to controls: 0 for no effect and ±100 for the full control effect; nearly all actives have a fitted effect of over 60% in size
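Quantitative HTS in A549 cells stably bearing an antioxidant response element-firefly luciferase construct. Inhibition of Nrf2-driven transcription was scored by luminescence after 18-24 h of compound exposure at 37 °C.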
* = called active by the depositor; i = inactive; ? = inconclusive; / = not tested or not shown; [ ] = dose if it differs, or a comment. An excerpt weighted towards active compounds, which were near 2.9% of everything screened. Calls follow the shape of the dose curve; as a rule, active = well fitted curve in the direction sought with a large enough effect; inconclusive = small, poorly fitted or top-dose-only effect, or another doubt; inactive = no such curve, though single readings can be large; an effect the other way counts as inactive or inconclusive. Potency is read from the fitted curve at half-maximal effect.

SMILES	A549 viability	Nrf2 activator	S2 tox	ATXN2 expr inh	Nrf2 inh
COc1ccccc1CCNc1ncnc2sc(C(=O)N3CCCN(C=O)CC3)c(C)c12	/	/	i	/	/
O=C1CC(c2ccco2)CC(O)=C1C=Nc1cc(Cl)ccc1O (stereo unspecified)	-7.8%	10µM*	i	-1.4%	?
C#CCN(C[C@H]1[C@H](OC(=O)NCC2CCCCC2)[C@H](OC(=O)NCC2CCCCC2)C[C@@H](C(=O)OC)[C@H]1C(=O)OC)S(=O)(=O)c1ccc(C)cc1	/	-0.2%	?	-8.6%	/
COc1ccc(Nc2cc(=O)n(C3CCCCC3)c(=O)[nH]2)c(OC)c1	0.4%	0.2%	i	-11.0%	-10.7%
COc1ccc(NC(=O)C(=O)Nc2ccc3nc4n(c(=O)c3c2)CCCCC4)c(OC)c1	0.5%	0.3%	i	14.5%	7.8%
O=C(c1ccccc1)c1nn(-c2ccc(Cl)cc2)c(=O)cc1C(F)(F)F	-2.3%	-2.4%	?	11.2µM*	?
Fc1cc(F)cc(Nc2nc(Cl)nc(NC3CCCC3)n2)c1	-1.8%	0.4%	25.1µM*	?	17.2%
O=C(CN1c2ccccc2S(=O)(=O)c2ccccc21)Nc1ccccc1Cl	-2.0%	3.5%	i	-9.5%	?
CN(C)S(=O)(=O)c1ccc(S(=O)(=O)N2CCCC(C(=O)NC3CC3)C2)cc1 (stereo unspecified)	-7.2%	-0.1%	i	-17.9%	20.6µM*
O=C(Nc1ccccc1)c1nn(-c2ccccc2)c(=O)cc1C(F)(F)F	1.8%	-0.2%	i	-24.2%	/
CCOC(=O)c1ccc(NC(=O)c2cnc(N3CCCC3)nc2C)cc1	0.1%	5.4%	?	-18.3%	/
COc1cccc(OC)c1C(=O)NCCc1ccccc1	-1.7%	0.5%	i	-10.1%	-7.9%
O=C(CN1CCN(Cc2ccccc2)CC1)N/N=C\C=C/c1ccco1	-5.1%	6.31µM*	i	5.9%	?
COc1ccccc1-c1oc2ccccc2c1C#CC1(N)CCCCC1	-4.7%	6.0%	25.1µM*	?	14.9%
O=C(c1ccc(NS(=O)(=O)c2ccc(F)cc2)cc1)N1CCCCC1	0.6%	0.2%	i	1.4%	-21.6%
CN1CC(c2ccc(Cl)c(Cl)c2)[C@@]2(COc3ccccc3C2=O)[C@@]12C(=O)Nc1ccccc12 (stereo partly specified)	?	0.1%	i	-35.7%	18.4µM*
CCc1ccc(OCC(=O)N(Cc2cccs2)c2ccc(Cl)cc2)cc1	4.5%	6.4%	?	-31.1%	-18.4%
Cc1ccc(/C=C/c2ccc(N(C)C)cc2)[n+](C)c1	10.3µM*	2.7%	?	/	4.11µM*
Cc1nn(C)c(C)c1NS(=O)(=O)c1ccc(N2CCCC2=O)cc1	-14.1%	0.1%	i	-14.0%[11.3 µM]	14.6µM*
CCN(CC)S(=O)(=O)c1ccc(N2CCN(c3ccccc3O)CC2)nc1	-0.6%	2.5%	i	-30.0%	18.4µM*
Cc1cc(C)n2nc(SCC(=O)Nc3ccc(F)c(F)c3F)nc2n1	-11.8%	-0.3%	/	/	14.6µM*
COc1cc(OC)cc(-c2nc3n(n2)C(c2ccccc2)C(C(N)=O)=C(C)N3)c1 (stereo unspecified)	2.2%	-0.7%	i	-7.6%	4.1%
Cc1ccc(-c2nc3c4cnn(-c5cc(Cl)ccc5Cl)c4ncn3n2)cc1	0.5%	3.3%	/	/	21.3%
C=CCN1C=CC(=CC=C(C#N)C#N)C=C1	-17.0%	7.2%	i	14.7%	20.7%
Cc1ccccc1C(=O)NNC(=S)Nc1cccc(C(F)(F)F)c1	?	-1.7%	i	?	11.6µM*
SMILES	A549 viability	Nrf2 activator	S2 tox	ATXN2 expr inh	Nrf2 inh
COc1ccccc1NC(=O)c1ccc(C(=O)c2ccccc2)o1	2.3%	6.5%	i	-3.0%	-10.1%
C=CCn1c(C)cc(C(=O)CN2C(=O)c3ccccc3S2(=O)=O)c1C	4.8%	-2.9%	i	?	0.651µM*
COc1ccc(C(=O)C2CCN(C(=O)c3ccc(OC)cc3)CC2)cc1	-11.2%	0.4%	i	-21.5%	23.1µM*
COc1c(OC(C)=O)ccc(/C=C/c2ccc3ccccc3n2)c1[N+](=O)[O-]	-15.5%[1.84 µM]	-0.5%	22.4µM*	-40.9%	15.3%
Cc1occc1C(=O)Nc1cccc(C(F)(F)F)c1	?	3.4%	i	3.0%	-4.3%
Cc1ccc(-c2nn3c(C)nnc3s2)cc1NC(=O)c1ccc(-c2cccc(Cl)c2)o1	-12.5%	-0.5%	?	?	14.6µM*
CC(=O)[C@@]1(O)CC[C@H]2[C@@H]3C=C(Cl)C4=CC(=O)CC[C@]4(C)[C@H]3CC[C@@]21C	/	/	i	/	/
Cc1ccc(S(=O)(=O)Nc2ccc3c(c2)OCCO3)cc1C	9.0%	-0.2%	i	23.3%[11.3 µM]	-9.9%
CC(=O)Nc1ccc(-c2cc(C(=O)O)c3c(-c4ccccc4)[nH]nc3n2)cc1	-3.7%	0.5%	i	8.6%	-13.7%
